# Measured values published in PubChem BioAssay AID1851 (National Center for Advancing Translational Sciences (NCATS), 2009).
# The whole screen tested about 16,000 compounds, of which about 5,800 (36%) were called active. Inconclusive results (about 23%) are left out. Some of the results follow. Unmarked numbers belong to inactive results. Calls come from the whole dose curve; as a rule, active = well fitted curve in the direction sought with a large enough effect; inconclusive = small, poorly fitted or top-dose-only effect, or effect the other way; inactive = no such curve, though single readings can be large or run the other way.
# Target: Cytochrome P450 2C19 (Homo sapiens) (UniProt P33261)
# Sequence (P33261 whole entry, looked up): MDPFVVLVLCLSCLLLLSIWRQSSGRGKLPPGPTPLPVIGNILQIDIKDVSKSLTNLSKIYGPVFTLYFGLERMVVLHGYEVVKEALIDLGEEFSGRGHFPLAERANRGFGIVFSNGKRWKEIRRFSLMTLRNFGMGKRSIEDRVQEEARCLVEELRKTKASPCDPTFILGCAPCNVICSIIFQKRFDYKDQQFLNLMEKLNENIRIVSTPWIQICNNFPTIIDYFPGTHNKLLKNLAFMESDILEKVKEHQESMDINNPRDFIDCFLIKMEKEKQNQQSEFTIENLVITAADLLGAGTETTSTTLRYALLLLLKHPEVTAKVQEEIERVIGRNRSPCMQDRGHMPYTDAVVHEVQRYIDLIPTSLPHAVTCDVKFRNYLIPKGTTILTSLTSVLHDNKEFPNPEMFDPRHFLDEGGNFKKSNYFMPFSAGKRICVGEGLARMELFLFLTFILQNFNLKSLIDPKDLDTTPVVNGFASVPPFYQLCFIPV
# Experiment: Cytochrome panel assay with activity outcomes
# Conditions: recombinant CYP, pro-luciferin dealkylation, luminescence, p450-cyp2c19; series mostly up to 57.1 µM; activity, negative = inhibition: at the top concentration
# % is set by controls: 0 for no effect and ±100 for the full control effect.
SMILES,AC50,"activity, negative = inhibition"
Cc1cnc(CNc2ncnc3ccc(-c4ccc(N(C)C)cc4)cc23)cn1,15.8 µM (active),
Cc1nn(Cc2c(Cl)cccc2Cl)c(C)c1NC(=O)c1cnn2c(C(F)F)cc(-c3ccccc3)nc12,7.08 µM (active),
CCOC(=O)NC(NC(=O)OCC)C(=O)c1ccc(F)cc1,,-29.8%
O=C(O)CCN1C(=S)CSC1=S,,27% [at 11.4 µM]
COc1ccc(OCc2nnc(SCC(=O)O)n2N)cc1,,17.5%
Cc1cc(C)nc(NS(=O)(=O)c2ccc(N)cc2)n1,,-5.99% [at 25.6 µM]
CC(=O)OC[C@@H]1O[C@H](C/C=N\OC[C@@H](C)[C@H](OCc2ccccc2)C(C)C)C=C[C@@H]1OC(C)=O,,-16.1% [at 11.4 µM]
COc1ccc(C(=O)n2c(SC)nc3cc4c(cc32)OCCO4)cc1,10 µM (active),
Cc1cccc(C)c1NC(=O)C(NC=O)c1ccccc1Cl (centres undefined),7.94 µM (active),
CSc1nncc(/C(C)=N\Nc2ccccc2)n1,5.01 µM (active),
O=C(O)c1c[nH]c2cc(OCc3ccccc3)ccc2c1=O,,0.142% [at 11.4 µM]
COc1ccc(CNC(=O)c2cnc(C)cn2)cc1,14.1 µM (active),
CC(=O)OC[C@@H]1O[C@@H](O/N=C2/C[C@@H](O)[C@@H](O)[C@@H]3[C@@H]4C(=O)N(C5CCCCC5)C(=O)[C@H]4CC[C@H]23)[C@H](OC(C)=O)[C@H](OC(C)=O)[C@@H]1OC(C)=O,,9.71% [at 11.4 µM]
Cc1nnc(-c2cnn(-c3ccccc3)c2N)n1Cc1ccccc1,,-12.1%
CCOC(=O)c1sc(=S)n(-c2cccc(C(F)(F)F)c2)c1SC,1.26 µM (active),
CCN(CC)C[C@@H](O)CN1CCCCc2nc(C)c(C)cc21,,32.1% [at 11.4 µM]
CCOc1ccc(N2C(=O)CS/C2=N/NC(=O)COc2ccc3ccccc3c2)cc1,15.8 µM (active),
C[C@@H](C(=O)Nc1ccc2ccccc2c1)[C@@H]1C[C@@]1(C)[C@@H](N)c1ccccc1,,-33.6%
Cc1cccc(-n2nc([N+](=O)[O-])c(=NCc3cccnc3)n2O)c1,6.31 µM (active),
NC[C@](O)(CS(=O)(=O)O)c1ccc(Cl)cc1,,16%
COn1c(SCc2cccc(Cl)c2)nc2ccccc2c1=O,2.24 µM (active),
CN(C)Cc1ccccc1-c1ccc2ncnc(NC3CCNCC3)c2c1,,0.549%
COc1ccc2[nH]cc(CCNc3nc(-c4ccc(C(=O)N(C)C)cc4)nc4ccccc34)c2c1,3.16 µM (active),
COc1ccc(-c2cc(C3CCN(c4ccc(C(C)=O)cc4[N+](=O)[O-])CC3)[nH]n2)cc1,2.24 µM (active),
COc1cccc(C(=O)NCCN2CCN(c3ccc(Cl)cc3)CC2)c1,,-19%

SMILES,AC50,"activity, negative = inhibition"
COc1ccc2cc(CCNC(=O)C3CC3)c(=O)[nH]c2c1,,15.9%
N#Cc1cccc(-c2nc3cnc(Nc4ccccc4)nc3n(C[C@H]3CCCO3)c2=O)c1,,5.15%
Cc1cccc2cc(CN(Cc3ccccc3)C(=O)c3cccc(F)c3)c(Cl)nc12,2.82 µM (active),
CN(C)S(=O)(=O)c1nc(Cl)c2[nH]cnc2n1,,24.6% [at 11.4 µM]
COCC(=O)N1CCC[C@@]2(CCN(Cc3ccc(C#N)cc3)C2)C1,,38.5%
CCC(=O)Nc1cccc(C(=O)/C=C/c2ccccc2)c1,5.62 µM (active),
COc1ccc(C(=O)OC(C)CN2CCN(C)CC2)cc1OC (centres undefined),,-16.7%
COc1cc2c(cc1OC)-c1cc3ccc(OC)c(OC)c3c[n+]1CC2,,6.43% [at 25.6 µM]
COc1cc(NS(C)(=O)=O)ccc1Nc1c2ccccc2nc2ccccc12,,-6.07%
C/C(=N\NC(=O)Cc1ccc(Cl)cc1)c1ccccn1,5.01 µM (active),
CN(C)C(=O)c1ccc(-c2cncnc2NC2CCNCC2)cc1,,32.8%
CCCCNc1cc(=O)oc2ccccc12,25.1 µM (active),
S=C(S)NCCCn1ccnc1,,-30% [at 11.4 µM]
C[C@@H](C(=O)O)c1ccc(C(=O)c2ccccc2)s1,3.98 µM (active),
O=C(c1cnn(-c2ccccc2)c1)c1ccc2ccccc2c1O,5.62 µM (active),
Cn1c(=O)c2cc(S(=O)(=O)NCCC(=O)NCc3ccccc3Cl)ccc2n(C)c1=O,,-19.5%
C[C@@H](CNC(N)=O)NC(N)=O,,25.4% [at 11.4 µM]
COc1ccc(C(=O)N/N=C(\C)Cn2nc([N+](=O)[O-])cc2C)cc1,,-29%
COC(=O)C1CCC(C)(C(=O)Nc2ccccc2)C1(C)C (centres undefined),3.55 µM (active),
c1ccc2nc(C3=NCCN3)cnc2c1,,21.6%
Cc1c(CCC(C)C)c(-n2ccnc2C)n2c(nc3ccccc32)c1C#N,,9.23%
CCOC(=O)Cc1csc(NC(=O)c2ccc(Cl)nc2)n1,10 µM (active),
Cn1c(SCc2nc3ccccc3n2CCO)nc2ccccc21,6.31 µM (active),
Cc1ccc2nc(SCC(=O)NCc3cccs3)c(C#N)cc2c1,,13.8%
